# Measured values as given in PubChem BioAssay AID2717 (Broad Institute, 2010).
# Where “and” joins values, the source holds several entries; their conditions need not be identical. Equal values may be shown once. The whole screen tested about 300,000 compounds, of which about 3,200 (1.1%) were called active. This is one part of a sample in which actives are shown more often than they occur. A number with no mark means an inactive call. Cut-off read from the data, not from the text of the source: active = inhibition above about 75%; inconclusive = no clear call, values can overlap the other calls; inactive = below that; tested in HMLE shEcad cells.
# Test: cancer stem cell viability inhibitors, primary screen, luminescence (AID 2717)
# Conditions: cancer stem cell-like cells viability, at 7.5 µM, stronger effect = higher value
row,Compound,inhibition
1,COc1ccccc1N(CCOc1ccccc1)S(=O)(=O)c1ccccc1,7.81%
2,COc1ccc(NC(=O)CNc2cc(S(=O)(=O)N3CCOCC3)ccc2N2CCOCC2)c(OC)c1,6.36%
3,CO[C@@H]1[C@@H](OC(N)=O)[C@@H](O)C(Oc2ccc3c(O)c(NC(=O)c4ccc(O)c(CC=C(C)C)c4)c(=O)oc3c2C)OC1(C)C (some centres not stated),-16%
4,CSc1ccc(/C=N\NC(=O)COc2ccc(Cl)cc2Br)cc1,-0.83%
5,CC(=O)NC(CC(=O)Nc1ccc(S(=O)(=O)N2CCOCC2)cc1)c1ccccc1 (configuration not stated),-4.54%
6,CC(C)(C)OC(=O)C[C@@H]1C/C=C\C[C@@H](CC(=O)NCCO)C(=O)N[C@H](Cc2c[nH]c3ccccc23)COC1=O,-11.3%
7,COc1ccc(C(=O)NCc2ccccc2C)cc1S(=O)(=O)NC1CCCC1,0.604%
8,Cc1ccc(C(=O)OCC(=O)NCc2cc(C)c(O)c(C)c2)cc1S(=O)(=O)N1CCCCC1,-3.22%
9,N#Cc1nc(-c2cccc3ccccc23)oc1N,8.01%
10,CC(=O)C1C(c2ccc(Cl)cc2)NC(=O)NC1(O)C(F)(F)F (configuration not stated),-6.38%
11,COCC(=O)Nc1c(I)c(C(=O)NCC(O)CO)c(I)c(C(=O)N(C)CC(O)CO)c1I (configuration not stated),10.5%
12,O=C(C[C@@H]1C/C=C\CCC(=O)OC[C@@H]2CCCN2C1=O)NCCO,-0.206%
13,CN(CC(=O)NCCc1ccc(S(N)(=O)=O)cc1)CC(=O)Nc1ccc(F)c(F)c1F,-16.9%
14,CN(C(=O)c1cccc(NC(=O)Cc2ccc([N+](=O)[O-])cc2)c1)C1CCC1,1.28%
15,C[C@]12C=CC(=O)C=C1CC[C@@H]1[C@@H]2C(=O)C[C@@]2(C)[C@H]1CC[C@]2(O)C(=O)CO,-3.96% and -10.9%
16,COc1cccc(CNc2nc3nc4c(c(=O)n3[nH]2)CCC4)c1,-11.3%
17,CCOc1cccc(/C=C/c2ccc3ccccc3n2)c1OC(C)=O,64.6%
18,C/C(=N\NC(=S)NCc1ccccc1)c1ccc(Cl)cc1,41.6%
19,Cc1sc2ncnc(N3CCC(C(=O)Nc4ccc(F)cc4Cl)CC3)c2c1C,4.03%

row,Compound,inhibition
1,COc1ccc(-c2nc3cnccn3c2NC(C)(C)CC(C)(C)C)cc1O,0.145%
2,COc1cc(/C=N/O)ccc1OCc1ccc([N+](=O)[O-])cc1,1.34%
3,CC1(C)CC[C@@]2(C(=O)O)C(C1)C1=CCC3[C@@]4(C)CC[C@H](O)C(C)(C)C4CC[C@@]3(C)[C@]1(C)C[C@H]2O (some centres not stated),87.8% (active)
4,COc1ccc(-c2cc(C(F)(F)F)nc(S(C)(=O)=O)n2)cc1OC,94.1% (active)
5,O=C(CC1SCCNC1=O)Nc1ccc(Cl)c(Cl)c1 (configuration not stated),-15.9%
6,Cc1c(O)c(C)c2c(c1O)C(=O)C[C@@H](c1ccccc1)O2,1.32%
7,O=C1COc2ccc(C(=O)COC(=O)CCOc3ccccc3)cc2N1,0.0702%
8,O=C(N/N=C/c1ccc(O)c2ccccc12)c1cccnc1,8.51%
9,CCCCCCOc1ccc(OC(=O)c2cccnc2)cc1,86.1% (active)
10,Cc1noc(C)c1NC(=O)Nc1ccc2c(c1)C(=O)N([C@H](C)CO)C[C@H](C)[C@@H](CN(C)S(=O)(=O)c1cn(C)cn1)O2,-15.6%
11,O=C(Nc1ccncc1)c1ccc(Cl)c([N+](=O)[O-])c1,2.54%
12,C/C(=N\NC(=S)NC(C)C)c1ccc(C(C)(C)C)cc1,77.5% (active)
13,O=C(/C=C/c1ccc(F)cc1)Nc1cccc(S(=O)(=O)Nc2cccc(C(F)(F)F)c2)c1,2.9%
14,CCOC(=O)[C@@H]1[C@H]2COc3ccc(Br)cc3[C@H]2N2C(=O)N(c3ccc(C)cc3)C(=O)[C@@]12C,-5.83%
15,COc1cc(OC)cc(C(=O)NNC(=O)Cc2cccs2)c1,-7.32%
16,CC(=O)Oc1ccccc1C(=O)Nc1ncc([N+](=O)[O-])s1,76.2% (active)
17,NS(=O)(=O)c1ccc(NC(=O)COC(=O)c2c3c(nc4ccccc24)/C(=C\c2ccc4c(c2)OCO4)CCC3)cc1,93.4% (active)
18,Cc1ccc(S(=O)(=O)Nc2nc(CN3CCOCC3)nc3sc(C)c(C)c23)cc1,-7.69%
19,CN(C(=O)COC(=O)Cc1ccccc1[N+](=O)[O-])C1CCS(=O)(=O)C1 (configuration not stated),-16.1%

row,Compound,inhibition
1,CCOC(=O)[C@H]1[C@H]2COc3ccc(Cl)cc3[C@@H]2N2C(=O)c3cc(C)ccc3NC(=O)[C@@]12C,-10.6%
2,COc1cc(OC)cc(-c2c(-c3cccs3)c3cc(-c4ccc(OC)cc4F)ccc3n2C)c1,-6.57%
3,CCCC(=O)Nc1nc2ccc(NC(=O)c3c(F)c(F)c(OC)c(F)c3F)cc2s1,92% (active)
4,CCCCCCCCCCOC(=O)Cn1c(COc2ccc(C)cc2)[n+](C)c2ccccc21,124% (active)
5,O=C1c2ccccc2C(=O)N1CCC#Cc1ccc2cc(C3(O)CCCCC3)oc(=O)c2c1,4.37%
6,O=C(CN1C(=O)NC2(CCCCCCC2)C1=O)NCc1ccc(F)cc1,-11.3%
7,O=C(CCNC(=O)c1ccccc1Cl)NN=Cc1ccco1,-8.03%
8,COc1cc(/C=C/C(=O)OCC(=O)NCCCc2ccccc2)ccc1O,14.6%
9,Cc1cccc(NC(=O)c2ccc(COc3ccccc3[N+](=O)[O-])o2)n1,54.5%
10,COC(=O)C1=C(C)N(Cc2ccccc2)C(=NCCCOC(C)C)N[C@H]1c1ccccc1,0.115%
11,O=[N+]([O-])c1cc(S(=O)(=O)NCCc2ccccn2)ccc1Cl,-19.2%
12,COc1cccc(/C=N/NC(=O)c2[nH]nc3c2CCc2ccccc2-3)c1O,111% (active)
13,C[C@H](CO)N1C[C@H](C)[C@@H](CN(C)S(=O)(=O)c2ccc(F)cc2)Oc2ccc(NC(=O)CCC(F)(F)F)cc2C1=O,4.59%
14,O=C(Cc1nc2ccccc2[nH]c1=O)c1ccc(Cl)cc1,-22.9%
15,CCN1CCN(C(c2cccnc2)c2cc(Cl)c3cccnc3c2O)CC1 (configuration not stated),77.7% (active)
16,COc1ccc(-c2csc(-c3cccs3)n2)cc1OC,11.3%
17,Cc1nnc(N/N=C/c2ccccn2)[nH]c1=O,121% (active)
18,O=C(N/N=C/c1cccc([N+](=O)[O-])c1)c1ccncc1,0.983%
19,Cc1ccc(-c2nc(C#N)c(NCCCn3ccnc3)o2)cc1,-10.2%
